Only some compounds are listed: those with a hit (about 8.5% of all), similar ones and a draw of the others.
KDM4E inh = JMJD2E (human) inhibition. actives 1.6% (n = 230,000). Potency, µM (top dose mostly 57.1 µM), for inactives: at the top dose activity change, negative = inhibition, actives largely listed as inhibitors. AID 2147. JMJD2E catalytic domain, FDH-coupled NADH fluorescence (FDH is formaldehyde dehydrogenase). B2RXH2; active means well fitted inhibition curve with a large enough effect, not every such curve was filed as active; inconclusive means small, poorly fitted or top-dose-only effect, or another doubt; inactive means no such curve, though single readings can be large or run the other way;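 further: potency means the concentration at half of the fitted maximal effect; 0% = wells with enzyme and -100% = buffer wells without enzyme; nearly all actives have a fitted effect of over 50% in size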
ALDH1A1 inh = inhibitors of human aldehyde dehydrogenase 1A1. P00352. Purified ALDH1A1, NADH fluorescence, propionaldehyde substrate. Potency, µM (series often up to 75.3 µM), inactives show top-dose activity, negative = inhibition, most hits filed as inhibitors. actives 7.3% (n = 220,000); active means well fitted inhibition curve with a large enough effect, not every such curve was filed as active; inconclusive means small, poorly fitted or top-dose-only effect, or another doubt; inactive means no such curve, though single readings can be large or run the other way;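 further: potency means the concentration at half of the fitted maximal effect; plate controls were no enzyme wells and a reference inhibitor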
Sfp inh = inhibitors of Bacillus subtilis Sfp phosphopantetheinyl transferase | Q9F4F7 | Biochemical Sfp PPTase activity, qHTS | Potency, µM, inactives show largest response in the series, negative = inhibition, usual class: inhibitors | actives 3.5% (n = 310,000) | AID 1490;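 further: the enzyme is Sfp with the accession as filed and its product quenches rhodamine fluorescence; potency means the concentration at half of the fitted maximal effect; 0% = enzyme reaction without inhibitor and -100% = no enzyme wells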
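Fluorescence-quenching assay with 15 nM Sfp, 5 uM rhodamine-CoA and 12.5 uM BHQ-2-labelled ybbR peptide in pH 7.6 Hepes/MgCl2 buffer. Enzyme was pre-incubated with compound for 15 min at room temperature. Rate was taken from the 30-min fluorescence change (525/598 nm).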
RGS12 GoLoco inh = blocks human Gai1 binding to RGS12 GoLoco peptide, red readout; actives 0.44% (n = 230,000); P63096; Potency, µM (titrated, usually from 61.6 µM), for inactives: at the highest dose activity, negative = inhibition, actives largely listed as inhibitors; Gai1:RGS12 GoLoco peptide FP, rhodamine, 10 min; active means well fitted inhibition curve with a large enough effect, not every such curve was filed as active; inactive means no such curve, though single readings can be large or run the other way; further: potency means the concentration at half of the fitted maximal effect; nearly all actives have a fitted effect of over 30% in size
Target sequence (P63096 whole entry, looked up): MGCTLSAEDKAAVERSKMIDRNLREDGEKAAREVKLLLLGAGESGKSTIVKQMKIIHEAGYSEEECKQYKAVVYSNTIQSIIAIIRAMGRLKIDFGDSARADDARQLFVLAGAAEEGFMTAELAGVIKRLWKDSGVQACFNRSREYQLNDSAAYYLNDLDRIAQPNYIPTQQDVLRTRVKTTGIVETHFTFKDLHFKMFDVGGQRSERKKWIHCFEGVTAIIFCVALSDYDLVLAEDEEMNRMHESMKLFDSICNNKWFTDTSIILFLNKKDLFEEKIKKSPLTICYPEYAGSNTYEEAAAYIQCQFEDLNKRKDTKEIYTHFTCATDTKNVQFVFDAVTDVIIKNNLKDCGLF
NPSR antag = blocks cAMP signaling of the human neuropeptide S receptor. AID 1461. Q6W5P4. actives 1% (n = 220,000). CHO-NPSR cells, cAMP TR-FRET, antagonist mode. Potency, µM (series often up to 38.3 µM), without a hit: top-dose activity change, negative = inhibition, actives largely listed as inhibitors; further: potency means the concentration at half of the fitted maximal effect; nearly all actives have a fitted effect of over 50% in size
Coupling enz = inhibits coupling enzyme system, counter-screen for aldolase hits. activity change, negative = inhibition, % at 58.2 µM, hits read low. actives 0.67% (n = 290,000). coupling enzyme system counterscreen, AmpLite Red fluorescence; in the data active means activity change below about -30%
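Final compound at 57.5 uM, incubated 10 min at RT with coupling enzyme reagent (glyceraldehyde-3-phosphate), then 20 min with substrate and AmpLite Red detection. Fluorescence read at 525/598 nm; tests interference with the coupling assay, not aldolase inhibition.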
Active calls of the source: *; ? = inconclusive; / = no result given; [ ] = another dose, or the depositor's remark. Unless noted, the call rests on the fitted dose curve; in most records, active means well fitted curve in the direction sought with a large enough effect; inconclusive means small, poorly fitted or top-dose-only effect, or another doubt; inactive means no such curve, though single readings can be large; an effect the other way counts as inactive or inconclusive. Unless noted, on the % scale 0 is the no-effect control and ±100 the full control effect.

SMILES | KDM4E inh | ALDH1A1 inh | Sfp inh | RGS12 GoLoco inh | NPSR antag | Coupling enz
O=C1CC(c2ccco2)CC2=C1C1c3ccccc3C(=O)N1c1ccccc1N2 (stereo not given) | -6.3% | 9.6% | 20µM* | -19.7% | -29.5%[46.1 µM] | 1.9
COc1cc(NC(=O)Cn2ncc(Cl)c(Cl)c2=O)c(C)cc1[N+](=O)[O-] | -6.0% | 2µM* | -1.6% | 8.9% | -53.9% | 2.8
C[C@H](N)C(=O)N[C@@H](CO)C(=O)N[C@H](C(=O)N[C@H](C(=O)N[C@H](C(=O)N[C@@H](CC(N)=O)C(=O)N[C@@H](Cc1ccc(O)cc1)C(=O)N[C@H](C(=O)O)[C@@H](C)O)[C@@H](C)O)[C@@H](C)O)[C@@H](C)O | / | / | 12.5% | / | / | 0.1
CC(Nc1c[nH]c(=O)[nH]c1=O)c1ccccc1 (stereo not given) | / | / | 11.8% | / | / | 2.1
COc1ccc(CNC(=O)C(C)N2C(=O)COc3ccc(C)cc32)c(OC)c1 (stereo not given) | -1.3% | / | 22.8% | 2.0% | 12.4% | 0.7
C[C@H](NC(=O)Cc1cc(F)cc(F)c1)C(=O)N[C@@H](C(=O)OC(C)(C)C)c1ccccc1 | / | / | 9.3% | / | / | 0.2
COc1ccc(Cn2nnnc2C(c2cc(OC)ccc2OC)N2CCC(C(N)=O)CC2)cc1 (stereo not given) | -3.5% | 14.1µM* | 5.8% | -24.0% | ? | 2.6
Cc1ccc[n+](CC(=O)Nc2nc3ccccc3s2)c1 | -2.7% | 14.1µM* | 11.1% | 3.6% | -0.2% | 0.4
CCOC(=O)Cc1csc(N/N=C\c2ccc(N(C)C)cc2)n1 | / | / | ? | / | / | -2.5
CCOC(=O)CSc1nc(C2CC2)cc(-c2ccc(Cl)cc2)c1C#N | ? | 31.6µM* | 17.8µM* | 10.8% | ? | 0.4
C/C(=N\NC(=O)CCn1nnc2ccccc21)c1ccco1 | 11.9% | -4.7% | 6.7% | 4.1% | -19.1% | -0.1
Cc1ccc(/C=C2\SC(=S)N(c3cccnc3)C2=O)cc1 | 6.1% | ? | -22.0% | 3.4% | -18.5% | 3.3
Cc1cccc(N(Cc2cc3ccccc3[nH]c2=O)C(=O)c2ccco2)c1C | -5.5% | 12.6µM* | 79.4µM* | -10.6% | ? | 6.7
Cc1ccc(C)c(CN2C(=O)c3ccccc3S(=O)c3ccc(C(=O)N4CCN(c5ccccn5)CC4)cc32)c1 (stereo not given) | -11.6% | 10.2% | -3.8% | 3.2% | 7.94µM* | -2.5
S=c1[nH]nc(COc2ccccc2)n1/N=C/c1ccc(Br)cc1 | / | / | 63.1µM* | / | / | -2.8
COc1ccc(CCNC(=O)c2ccc(CNS(=O)(=O)c3ccc(C(C)(C)C)cc3)cc2)cc1OC | -2.3% | ? | 10.8% | 25.6% | -5.4% | 0.5
O=C(CCNC(=O)C1CCN(S(=O)(=O)c2ccc(F)cc2)CC1)NCc1ccccc1Cl | / | / | 13.1% | / | / | 4.8
CCC(CO)NCc1sccc1C (stereo not given) | 13.5% | 20µM* | 6.3% | 15.8% | 1.9% | -2.1
O=C(Cn1cc(S(=O)(=O)Cc2cccc([N+](=O)[O-])c2)c2ccccc21)N1CCOCC1 | / | / | 3.6% | / | / | /
CCCCCCC#CC1C=CC(Oc2ccc(C=O)cc2)C(CO)O1 (stereo not given) | / | ? | 5.3% | / | / | -0.7
Cc1ccc(S(=O)(=O)NCc2ccc(N3CCN(C(=O)OC(C)(C)C)CC3)cc2)cc1 | / | / | 2.6% | / | / | -1.1
COC(=O)c1ccncc1N | ? | ? | 20.3% | 4.5% | 8.9% | 3.5
COc1ccc(-c2nc3cnc(N4CCNCC4)nc3n(Cc3cccc(OC)c3)c2=O)cc1 | / | ? | ? | 3.8% | / | 0.9
COc1cccc(CNS(=O)(=O)c2ccc3c(c2)oc(=O)n3C)c1 | / | / | -0.6% | / | / | /
CCOC(=O)C1(CC2CCCCO2)CCN(S(=O)(=O)c2cc(C)cs2)CC1 (stereo not given) | -1.0% | 10µM* | 2.2% | -15.1% | 32.5% | -0.8
COc1ccc(Br)cc1CN(C)CC(=O)Nc1c(Cl)cccc1Cl | 1.9% | 14.0% | ? | 26.2% | -28.9%[46.1 µM] | 3.3
CCOC(=O)c1cnc2ccc(OCC)cc2c1NCc1ccccc1OC | 3.6% | ? | 56.2µM* | 44.7% | ? | -10.0
Cc1nc(S/C(=C\c2ccc(-c3ccc(C(=O)O)c(Cl)c3)o2)C(=O)O)n[nH]1 | 3.4% | / | 6.31µM* | -7.1% | 12.9% | -0.8
